Hits are enriched below; roughly 3% of the tested compounds scored in any of these assays.
FadD28 FP inh = inhibitors of FadD28 bisubstrate probe binding, primary screen, biochemical, fluorescence polarization, single point. Mycobacterium tuberculosis FadD28 fatty-acid-AMP ligase. inhibition, % at 12.5 µM. 360,000 tested, 0.22% active. AID 588549, 2011; in the data active = inhibition above about 8.5%, passing the limit was not always enough
Rv3671c inh = Rv3671c serine protease inhibitors, primary screen, biochemical, fluorescence polarization, M. tuberculosis H37Rv. P9WHR9. inhibition, % at 5.96 µM. 320,000 tested, 0.048% active; in the data active = inhibition above about 38%;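 also: extracellular domain of Rv3671c used as enzyme; 0% = enzyme with DMSO and 100% = no enzyme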
GDH-TPI inh = GDH-TPI coupling enzyme inhibitors, primary screen, artefact control for M. tuberculosis FBA inhibitor project, biochemical, absorbance, full deck | inhibition, % at 4.8 µM | GDH-TPI coupled enzyme counterscreen, NADH absorbance | 360,000 tested, 1.2% active; in the data active = inhibition above about 30%;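 also: 0% = DMSO wells and 100% = wells lacking the enzyme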
Mtb BioA inh = M. tuberculosis BioA enzyme inhibitors, primary screen, biochemical, plate reader, single point, HTS; 7,8-diaminopelargonic acid synthase BioA (Mycobacterium tuberculosis); purified M. tuberculosis BioA enzyme; inhibition, % at 9.99 µM; 360,000 tested, 0.096% active; in the data active = inhibition above about 40%
Mtb FBA inh = Mtb FBA enzyme inhibitors, primary screen, biochemical, fluorescence, strain H37Rv. 360,000 tested, 2.3% active. Fructose-bisphosphate aldolase (Mycobacterium tuberculosis (strain ATCC 25618 / H37Rv)), …. purified M. tuberculosis FBA, fluorescence read-out. inhibition, % at 1 µM; in the data active = inhibition above about 27%;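 also: 0% = vehicle and 100% = reference inhibitor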
Target sequence (P9WQA3 whole entry, looked up): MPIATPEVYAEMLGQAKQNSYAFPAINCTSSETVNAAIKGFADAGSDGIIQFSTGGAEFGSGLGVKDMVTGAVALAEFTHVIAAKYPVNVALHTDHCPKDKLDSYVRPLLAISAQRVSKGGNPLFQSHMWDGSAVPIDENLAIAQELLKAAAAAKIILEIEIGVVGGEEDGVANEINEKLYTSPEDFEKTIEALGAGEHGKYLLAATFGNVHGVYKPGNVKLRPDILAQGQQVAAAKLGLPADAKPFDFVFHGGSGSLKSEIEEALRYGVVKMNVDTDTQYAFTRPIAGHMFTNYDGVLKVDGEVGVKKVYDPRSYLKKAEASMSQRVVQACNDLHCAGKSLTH
The depositor's hits bear a star; · = no result shown; + = active, no number.

SMILES	FadD28 FP inh	Rv3671c inh	GDH-TPI inh	Mtb BioA inh	Mtb FBA inh
CCCn1c(=O)[nH]c(=O)c2c1nc(-c1ccc(OC(F)(F)C(F)C(F)(F)F)cc1)n2CCOC (stereo unspecified)	-4	-17	-1	1	16
C[C@@H]1CN([C@@H](C)CO)C(=O)Cc2cc(NC(=O)Cn3cnnn3)ccc2O[C@@H]1CN(C)Cc1ccc(C(=O)O)cc1	·	·	·	-4	·
CC(=O)Nc1nc2n(n1)C(c1ccccc1)C=C(c1ccccc1)N2 (stereo unspecified)	-4	-3	6	-5	50*
O=C(O)Cc1ccc(N=Nc2c(O)c(C(=O)O)cc3ccccc23)cc1	14*	-21	18	9	-9
Cn1c(NN)nc2ccccc2c1=O	-1	-3	4	·	5
O=C(NCC[C@@H]1CC[C@@H](NC(=O)c2ccncc2)[C@H](CO)O1)Nc1ccc(Cl)cc1	·	·	·	6	·
CCOc1ccc(OCC(=O)N2CCC3(CC2)CC(=O)c2ccccc2O3)cc1	-1	5	8	4	7
O=c1[nH]c2ccccc2cc1CN(CC1CCCO1)S(=O)(=O)c1ccc(Cl)cc1 (stereo unspecified)	·	-9	5	-1	2
O=C1c2ccccc2NC(c2ccc(O)c(O)c2)N1c1ccccc1Cl (stereo unspecified)	-6	-3	41*	13	6
COc1ccc(N=C(C)C2=C(O)c3ccccc3C2=O)cc1	1	-8	36*	-2	2
Cc1nc(S/C(=C/c2ccc(OCc3ccc(C(=O)O)cc3)cc2)C(=O)O)n[nH]1	1	3	31*	·	4
C[C@@H]1CN([C@H](C)CO)C(=O)Cc2cc(NS(=O)(=O)c3ccccc3)ccc2O[C@@H]1CN(C)S(=O)(=O)c1ccc(F)cc1	·	·	·	-2	·
Cc1csc(NC(=O)c2nc3nccc(C)n3n2)n1	-2	7	27	0	0
COC(=O)c1ccc(C(=O)OC)c(NC(=S)N2CCC(C(N)=O)CC2)c1	-1	6	2	0	18
CCc1cc(=O)oc2c(C)c(O)c(CN3CCCCC3)cc12	-1	-4	32*	·	+
O=C(C[C@H]1C=C[C@H](NC(=O)CCN2CCCCC2)[C@H](CO)O1)Nc1ccc(-c2ccccc2)cc1	·	·	·	2	·
COc1ccccc1NC(=O)N(C)C[C@H]1Oc2ncc(Br)cc2C(=O)N([C@H](C)CO)C[C@@H]1C	·	·	·	2	·
CN(C)C(=O)[C@@H]1[C@@H](CO)[C@@H]2Cn3c(ccc(-c4ccccc4)c3=O)[C@H]1N2C(=O)C1CCCC1	·	·	·	0	·
OCCN=c1cc(-c2ccccc2)oc2ccc(Cl)cc12	-1	-1	40*	1	2
Cc1ccc(SCc2cc(=O)c3c(=O)n(-c4ccccc4)[nH]c3[nH]2)cc1	17*	15	10	1	2
O=C(/C=C/c1ccccc1)c1ccc2c(c1)OCO2	-3	3	40*	3	-5
CO[C@H]1CN(C)C(=O)c2cc(NC(=O)c3cc(C)on3)ccc2OC[C@@H](C)NC[C@H]1C	·	·	·	-8	·
COc1ccc(/C=N/NC(=O)c2cccs2)c2ccccc12	-2	-9	32*	1	1
CCOC(=O)c1ccc(N2C(=O)CC(N3CCC(O)(c4ccc(Cl)cc4)CC3)C2=O)cc1 (stereo unspecified)	0	-4	39*	5	2
CCOC(=O)C(=O)Nc1nnc(Cc2ccc(OC)c(OC)c2)s1	-4	-4	-1	-2	-1
SMILES	FadD28 FP inh	Rv3671c inh	GDH-TPI inh	Mtb BioA inh	Mtb FBA inh
CCCC(=O)Nc1ccc2c(c1)C(=O)N(C)[C@H]1CC[C@@H](CC(=O)NCc3ccccc3F)O[C@@H]1CO2	·	·	·	-1	·
CCCC(=O)Nc1ccc2c(c1)C(=O)N(C)[C@H]1CC[C@H](CC(=O)Nc3ccc(F)cc3)O[C@@H]1CO2	·	·	·	1	·
COc1ccc(/C=N/NC(=O)c2cccc([N+](=O)[O-])c2)cc1O	2	-7	32*	·	-2
C[C@H]1CN([C@@H](C)CO)C(=O)c2cccc(NC(=O)c3cnccn3)c2O[C@@H]1CN(C)S(=O)(=O)c1ccc(Cl)cc1	·	·	·	-1	·
Cc1ccc(Cn2c(=N)c(C(=O)NCC3CCCO3)cc3c(=O)n4ccccc4nc32)cc1 (stereo unspecified)	-2	-4	4	6	162*
CCN1C=C(C(=O)OC)C(c2cccc(C)c2)C(C(=O)OC)=C1	-1	1	17	-2	+
Cc1nn(CCc2nn[nH]n2)c2nc(-c3ccc(C4CCCCC4)cc3)cc(C(F)(F)F)c12	14*	5	0	·	1
O=[N+]([O-])c1cccc(-c2ccc(C(=S)N3CCOCC3)o2)c1	-3	-4	41*	0	-5
CC(C)NC(=O)N1[C@H](C(=O)N2CCC(Cc3ccccc3)CC2)[C@@H](CO)[C@@H]2Cn3c(cccc3=O)[C@@H]21	·	·	·	0	·
COc1ccc2oc(-c3ccccc3)c(C(=O)O)c2c1	-1	-7	9	·	+
Cc1cc(/C=C2\SC(=S)NC2=O)c(C)n1-c1cccc(O)c1	17*	1	13	·	-15
O=C(O)c1ccccc1NS(=O)(=O)c1ccc(NNC(=S)Nc2ccc(OC(F)F)cc2)c([N+](=O)[O-])c1	55*	·	11	·	-2
CC(=Cc1ccccc1)C=C1SC(=S)N(CCCC(=O)Nc2ccc(C(=O)O)c(O)c2)C1=O	7	·	31*	6	-4
c1cncc(-c2ccnc3ncnn23)c1	-2	7	12	·	1
CC(=O)N1[C@H](CO)[C@@H](c2ccccc2)[C@H]1CNC(=O)CN1CCOCC1	·	·	·	0	·
C[C@@H]1CN([C@@H](C)CO)C(=O)c2cc(NC(=O)Cc3cn(C)c4ccccc34)ccc2O[C@@H]1CN(C)S(=O)(=O)c1cccs1	·	·	·	1	·
N=c1oc2cc(O)ccc2cc1C(=O)Nc1nc2ccccc2s1	-2	-1	1	·	+
CCC(CC)C(=O)N1N=C(c2ccc(NS(C)(=O)=O)cc2)CC1c1ccc(C)cc1 (stereo unspecified)	0	-10	29	·	+
COc1cc(/C=N/NC(=O)c2cc(C)oc2C)ccc1O	-3	5	24	-2	-3
O=C(Nc1nccs1)c1ccccc1Br	-1	-8	9	-1	1
CNC(=O)COC(=O)/C=C/c1nc2ccccc2s1	0	0	10	·	5
CC=Cc1ccc2n(c1=O)C[C@H]1[C@H](CO)[C@@H](C(=O)N3CCCCC3)N(C(=O)CC)[C@@H]21 (mixture of isomers)	·	·	·	-1	·
COc1ccc(Cn2nnnc2C(c2cc3ccc(OC)cc3[nH]c2=O)N2CCCCCC2)cc1 (stereo unspecified)	-2	-7	34*	-3	10
